# Assay outcomes: PubChem, several laboratories
# CYP2C19 act: activators of human cytochrome P450 2C19; P33261; recombinant CYP2C19, luciferin-H EGE luminescence; hits give high values; 0 = fully inhibited enzyme, 1 = untreated enzyme; activation factor at 5 µM; 96,000 tested, under 10 active;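 active = activation factor of at least 2 at 5 µM in the primary screen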
# CYP2C9 inhib: blocks human cytochrome P450 2C9. P11712. inhibition, % at 5 µM. hit rate 20% among 96,000. CYP2C9 Supersomes, luciferin-H conversion, luminescence. AID 777;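 active = blocking of liver enzyme CYP2C9 beyond about 50% at 5 µM, limit read from the data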
# Target sequence (P11712 whole entry, looked up): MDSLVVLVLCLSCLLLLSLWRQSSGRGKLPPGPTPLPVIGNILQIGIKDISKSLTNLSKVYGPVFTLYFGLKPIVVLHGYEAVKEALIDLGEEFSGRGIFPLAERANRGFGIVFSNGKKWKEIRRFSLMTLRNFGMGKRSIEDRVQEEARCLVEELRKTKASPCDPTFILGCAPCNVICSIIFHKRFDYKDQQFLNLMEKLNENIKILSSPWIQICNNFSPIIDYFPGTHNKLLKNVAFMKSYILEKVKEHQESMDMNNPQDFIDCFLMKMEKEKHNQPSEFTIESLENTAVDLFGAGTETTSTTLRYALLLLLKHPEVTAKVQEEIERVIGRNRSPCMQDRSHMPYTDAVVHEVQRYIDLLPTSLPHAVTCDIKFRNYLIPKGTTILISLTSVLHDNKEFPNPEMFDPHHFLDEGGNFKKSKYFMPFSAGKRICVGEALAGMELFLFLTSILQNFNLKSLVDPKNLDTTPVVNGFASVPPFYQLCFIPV
# PostGolgi yeast: growth inhibition of a yeast mutant, post-Golgi transport screen | post-Golgi transport phenotypic cell assay | inhibition, % at 10 µM | hit rate 0.9% among 98,000 | AID 739;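 also: yeast cells grown in 1536-well plates; yeast grown about 18 h at 30C before absorbance read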
# CYP2C9 act: activators of human CYP2C9. P11712. recombinant CYP2C9, luciferin-H conversion, luminescence; hits give high values; factor 1 = untreated enzyme, 0 = blocked. activation factor at 5 µM. hit rate 1.4% among 96,000;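 active = activation factor of 2 or more for CYP2C9 at a 5 µM dose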
# PostGolgi ctrl: growth of the yeast control strain, post-Golgi counter-screen | efflux-deficient yeast background strain, growth absorbance A615, 16 h | inhibition, % at 10 µM | hit rate 5% among 98,000 | AID 738
# CYP2C19 inh: human CYP2C19 inhibition; inhibition, % at 5 µM; hit rate 21% among 96,000; CYP2C19 Supersomes, luciferin-H EGE luminescence, 30 min; P33261;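 active = CYP2C19 inhibition above a set limit at 5 µM in the primary screen, cut at about 50% in these data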
# A number is an active result; - = inactive; . = no result given. Only some compounds are listed: those with a hit (about 32% of all), similar ones and a draw of the others. Rule as the data show it, unless noted: active = inhibition above about 30%; inactive = the rest.
SMILES,CYP2C19 act,CYP2C9 inhib,PostGolgi yeast,CYP2C9 act,PostGolgi ctrl,CYP2C19 inh
CCn1c(COc2ccccc2C)nnc1SCC(=O)N1CCN(c2ccccc2)CC1,-,-,-,-,-,-
O=C(COC(=O)c1ccccn1)Nc1ccc(S(=O)(=O)N2CCOCC2)cc1,-,-,-,-,-,-
CN(C)c1nc(N)nc(Cn2ccnc2)n1,-,-,-,-,-,54
Cc1ccc(C)c(OCCCCn2ccnc2)c1,-,93,-,-,-,98
CC(C)C(C)(C#N)NC(=O)CSc1nnc(-c2ccncc2)n1Cc1ccccc1 (stereo not given),-,52,-,-,-,80
CCn1c(SCC(=O)c2cc(OC)ccc2OC)nnc1C1CC1,-,-,.,-,.,94
Cc1ccc2nc3c(cc(C#N)c(=O)n3CCN3CCOCC3)c(=O)n2c1,-,-,.,-,.,-
CC(c1ccco1)N(C(=O)C12CC3CC(CC(C)(C3)C1)C2)c1ccccn1 (stereo not given),-,-,-,-,-,-
CCN(C(=O)CSc1nc(-c2ccccc2)c(-c2ccccc2)[nH]1)C1CCS(=O)(=O)C1 (stereo not given),-,-,-,-,-,-
O=C1CCCCCN1Cc1ccccc1,-,-,-,-,-,-
Cc1cccc(-c2noc(CCCC(=O)N3CCOCC3)n2)c1,-,-,-,-,-,52.1
Cn1c(NC(=O)C2c3ccccc3Oc3ccccc32)cc(=O)n(C)c1=O,-,-,-,-,-,-
CN(C)c1nc(C(=O)Nc2ccccc2)nc(N(C)C)n1,-,-,-,-,-,-
Cc1cccc(N2CCN(C(=O)c3cn(C)c(=O)c4c3c3ccccc3n4C)CC2)c1C,-,70,-,-,60,-
CCC(=O)Nc1ccc(NC(=O)CN2CCCC(C)C2)c(Cl)c1 (stereo not given),-,-,-,-,-,-
Cc1cccc2sc(NC(=O)CNS(=O)(=O)c3ccc(Br)s3)nc12,-,-,-,-,-,65.4
CCOC(=O)Cc1csc(NC(=O)c2ccc(S(=O)(=O)N3CCCC3)cc2)n1,-,88,-,-,-,79
CC(C)NS(=O)(=O)c1ccc(OCC(=O)N(C)Cc2ccccc2)cc1,-,-,-,-,-,51.4
CCC(OC(=O)C1=Cc2ccccc2OC1)C(=O)NC1CCCC1 (stereo not given),-,-,-,-,-,-
CCCOc1ccc2ccccc2c1/C=N/n1c(C)nnc1-n1nc(C)cc1C,-,-,-,-,-,83
Cn1cc(C(=O)Nc2ccc(F)c(F)c2)cn1,-,-,-,-,-,-
O=C(Nc1cccc(-c2nnc(-c3ccccc3)o2)c1)c1ccco1,-,-,.,-,.,-
COc1nc(N)c(S(=O)(=O)c2ccccc2C)cc1C#N,-,-,-,-,-,78
Cn1c(=O)oc2cc(S(=O)(=O)Nc3cccc4c3CCCC4)ccc21,-,-,-,2.4,-,65.7
O=C(CSc1nnc(-c2ccncc2)n1Cc1ccccc1)Nc1nccs1,-,54,-,-,-,75
SMILES,CYP2C19 act,CYP2C9 inhib,PostGolgi yeast,CYP2C9 act,PostGolgi ctrl,CYP2C19 inh
Cc1cc(N2C(=O)CC(N3CCN(c4ccc(C(=O)c5cccs5)cc4)CC3)C2=O)no1 (stereo not given),-,59.1,-,-,-,-
Cc1cc(C)n(CCn2nc(C)cc2C)n1,-,-,-,-,37,-
Cc1cc(OCC(=O)N(C)C)c2c(-c3ccccc3)cc(=O)oc2c1,-,63.6,-,-,-,-
Cn1cc(SCC(=O)Nc2ccc3c(c2)OCCO3)c2ccccc21,-,-,-,-,-,62.8
COc1ccc(-c2n[nH]c(C)c2-c2ccc(Cl)cc2)c(O)c1OC,-,-,-,-,51,-
CC(C)c1cc(NC(=O)CSc2nnc(-c3ccccc3F)n2C)on1,-,58,-,-,-,-
CCCCC(=O)OCC(=O)c1[nH]c(C)c(C(=O)OCC)c1C,-,83.3,-,-,-,-
Cc1ccc(S(=O)(=O)Nc2ccc(NC(=O)CN3CCCCC3)c(Cl)c2)cc1,-,100.0,-,-,-,70.6
COc1ccc(NC(=O)CN(C)S(=O)(=O)c2ccc3c(c2)OCCO3)c2ncccc12,-,-,-,-,-,-
CCOC(=O)c1sc(NS(=O)(=O)c2ccc(C)cc2)nc1C,-,77.1,-,-,-,-
CNc1nc(-c2c[nH]c3ccccc23)cs1,-,78,-,-,-,73
O=C(c1cccc(S(=O)(=O)N2CCOCC2)c1)N1CCCc2ccccc21,-,-,-,-,-,-
CCC1Oc2ccc(C)cc2N(CC(=O)NCCC2=CCCCC2)C1=O (stereo not given),-,-,-,-,-,99.1
Cc1ccc(S(=O)(=O)NCCCN2CCOCC2)c(C)c1,-,-,-,-,-,64
CCCCCCC(=O)Nc1cc2c(C)cc(=O)oc2cc1C,-,-,-,2.5,-,-
CC(=O)NCCn1c(SCC(=O)c2ccccc2)nc2ccccc2c1=O,-,55,-,-,-,71
O=[N+]([O-])c1ccc(-n2nncc2-c2ccc(Cl)cc2)cc1,-,54,-,-,-,90
CSc1nsc(SCC(=O)NC2CCCCC2)n1,-,-,-,-,-,96
C=CCn1c(SCC(=O)NC2CCCCC2)nnc1C1CCCCC1,-,-,-,-,-,-
O=C1OC(C(=O)Nc2nccs2)Cc2ccccc21 (stereo not given),-,-,-,-,-,-
COc1cc(O)oc1C=Nc1ccc(C(F)(F)F)cc1,-,-,-,-,-,-
Cc1ccc(Cl)cc1Nc1nc(-c2sc(NC(=O)C(C)(C)C)nc2C)cs1,-,-,-,-,-,-
Cc1ccc2cc(CN(CC3CCCO3)S(=O)(=O)c3c(C)ccc4nsnc34)c(=O)[nH]c2c1 (stereo not given),-,52.3,-,-,-,-
O=C(Nc1cccn(Cc2c(Cl)cccc2Cl)c1=O)c1ccc(Cl)cc1Cl,-,56.4,-,-,-,65.0
CC1(C)OC(=O)C(=CNCC(=O)NCC(=O)O)C(=O)O1,-,-,-,-,-,-
SMILES,CYP2C19 act,CYP2C9 inhib,PostGolgi yeast,CYP2C9 act,PostGolgi ctrl,CYP2C19 inh
COc1ccc(N2CCN(CCCNC(=O)C3CCCN(S(=O)(=O)c4cnc[nH]4)C3)CC2)cc1 (stereo not given),-,-,-,-,-,-
COC(=O)c1cc2ccsc2n1CC(=O)Nc1cc(Cl)ccc1OC,-,-,-,-,-,51
CCCOn1nnnc1-c1ccccc1,.,.,-,.,-,.
CCN(CC)S(=O)(=O)c1ccc(NC(=O)C(C)N(c2ccc(OC)cc2)S(C)(=O)=O)cc1 (stereo not given),-,56,-,-,-,-
COC(=O)C(Cc1cnc(Cl)s1)(C(=O)OC)c1ccccc1[N+](=O)[O-],-,65,-,-,-,94
O=c1c2ccccc2c(-c2ccccc2)nn1-c1ccc(Cl)c(Cl)c1,-,-,-,-,-,-
O=C1Nc2ccccc2S/C1=C/Nc1cccc(Cl)c1,-,-,-,-,-,-
